ST2 inh: inhibitors of human ST2 (IL1RL1) binding to IL-33; AlphaLISA ST2-Fc/biotin-IL-33 interaction, 1 h; inhibition, % for hits at 17 µM; Q01638; hit rate 2.3% among 78,000; in the data active means inhibition above about 30%
Target sequence (Q01638 whole entry, looked up): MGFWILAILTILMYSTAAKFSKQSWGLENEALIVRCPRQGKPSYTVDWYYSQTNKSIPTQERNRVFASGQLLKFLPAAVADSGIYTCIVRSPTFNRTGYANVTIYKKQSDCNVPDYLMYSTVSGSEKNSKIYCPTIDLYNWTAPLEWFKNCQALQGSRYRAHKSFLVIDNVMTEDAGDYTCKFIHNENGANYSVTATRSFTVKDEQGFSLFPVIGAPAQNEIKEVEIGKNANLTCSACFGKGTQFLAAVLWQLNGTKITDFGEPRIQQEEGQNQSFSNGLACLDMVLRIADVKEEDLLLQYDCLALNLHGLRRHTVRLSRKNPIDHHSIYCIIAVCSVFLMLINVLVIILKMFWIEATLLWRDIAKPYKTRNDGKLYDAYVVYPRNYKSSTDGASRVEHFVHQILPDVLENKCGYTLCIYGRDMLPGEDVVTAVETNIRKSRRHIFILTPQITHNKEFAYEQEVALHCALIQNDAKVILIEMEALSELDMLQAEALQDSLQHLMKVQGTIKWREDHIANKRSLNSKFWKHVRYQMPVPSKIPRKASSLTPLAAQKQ
Starred values were filed as active, the others as inactive; i = inactive; ! = not confirmed by another sample. Shown is part of a subset that was picked to be rich in hits.

SMILES | ST2 inh
Fc1ccc(CN2CCN(c3ccccn3)CC2)cc1Br | 33%*
CCNc1ccc(Cl)cc1[N+](=O)[O-] | 31%*
c1ccc(CCCN2CCOCC2)cc1 | i
COc1ccc(C(C)c2ccc(OC)cc2)cc1 | i
Brc1ccc2nc(-c3ccccn3)c(Nc3ccccc3)n2c1 | i
O=S(=O)(N=S(N1CCCCC1)N1CCCCC1)c1ccccc1 | i
O=C(CCc1nc(-c2ccccc2F)no1)Nc1nc2ccccc2s1 | i
O=C(CN1C(=O)/C(=C\c2cccc(Cl)c2)Sc2ccccc21)NCCCN1CCOCC1 | 32%*
COC(=O)[C@]1(O)C[C@@H](O)[C@@H](O)[C@H](OC(=O)/C=C/c2ccc(O)c(O)c2)C1 | i
O=C(c1ccco1)N1CCN(Cc2cccn2-c2ncccn2)CC1 | i
CCCCOc1ccc(C2=N/C(=C\c3ccc(N(C)C)cc3)C(=O)O2)cc1 | 37%*
Cc1cc(N2CCC(C)CC2)nc2ccc(NC(=O)CCC(=O)N3CCCCC3)cc12 | i
CCOC(=O)c1c(NC(=O)c2cc3ccccc3oc2=O)sc2c1CCN(CC)C2 | 33%*
O=C1/C(=C/c2c[nH]c3ccccc23)CC/C1=C\c1c[nH]c2ccccc12 | i
Cc1cc(C)c(C#N)c(SCC(=O)c2ccc(F)cc2)n1 | i
Cc1ccc(S(=O)(=O)N2CCC(n3c(C)nc4cccnc43)CC2)cc1C | i
C=CCNC(=O)COc1ccc2c(c1)C(=O)CC(C)(C)O2 | i
COc1ccc(-c2nc3nc[nH]n3c2Nc2ccc(C)cc2)cc1 | i
COc1ccc(-c2oc3ncn(Cc4ccccc4)c(=N)c3c2-c2ccc(OC)cc2)cc1 | 39%*
Cc1ccc(Cl)c(NC(=O)NCCc2nc3cccnc3n2-c2ccccc2)c1 | i
Cn1cnnc1SCC(=O)Nc1ccc(Br)cc1 | i
COc1ccc(-c2ccnc(N)c2)c(OC)c1 | i
Cc1ccc(S(=O)(=O)N2CCN(c3ccccc3)CC2)cc1 | i
COc1ccc2cc3cc(C(=O)NCCCN4CCCC4)oc3nc2c1 | 33%*!
O=C(/C=C/c1cccnc1)N1CCc2ccc(NC(=O)C3(c4ccccc4)CC3)cc2C1 | i
SMILES | ST2 inh
Cc1cccnc1CNCC1(O)CCCN(Cc2cccc(F)c2F)C1=O (stereo not drawn) | i
CC(C)Cc1ccc(S(=O)(=O)Nc2ccccc2)cc1 | i
O=C(CN(c1cccc(C(F)(F)F)c1)S(=O)(=O)c1ccccc1)Nc1ccc(Cl)cc1 | i
Cc1cc(-c2c(-c3ccccc3)ncn2CCOc2nonc2C)n[nH]1 | i
CN(C)c1ccc(C=C2c3cc([N+](=O)[O-])cc([N+](=O)[O-])c3-c3c2cc([N+](=O)[O-])cc3[N+](=O)[O-])cc1 | 42%*
C(=Nc1cnc2ccccc2c1)c1c2n(c3ccccc13)CCCN2 | 30%*
O=C(CC(c1ccccc1)c1ccccc1F)NCCc1cnc[nH]1 (stereo not drawn) | i
CCOC(=O)c1c(C)oc2cc(Br)c(OCC#N)cc12 | i
O=C(Nc1cnns1)c1cccc(CN2CCCC2c2nccs2)c1 (stereo not drawn) | i
CC1=N/C(=C\c2ccc(Br)cc2)C(=O)O1 | i
CCOC(=O)Cn1c(=O)n(-c2ccc(C)c(C)c2)c2nc(-c3cccs3)nc(C(N)=O)c21 | i
CCOC1=NC2Nc3ccccc3N(CC)C2C1c1ccc([N+](=O)[O-])cc1 (stereo not drawn) | i
CCOc1ccc(NC(=O)CC2Sc3ccc(C(F)(F)F)cc3NC2=O)cc1 (stereo not drawn) | i
C=CCOc1ccc(C=Nc2ccc(Cl)cc2)cc1 | i
COc1ccc(OC)c(/C=C2/C=C(c3cc(OC)ccc3OC)OC2=O)c1 | 41%*
CC(=O)Nc1ccc2nc(-c3ccc(Cl)cc3Cl)[nH]c2c1 | i
CN(C)c1ccc(C2C(=C(O)c3ccc(Cl)cc3)C(=O)C(=O)N2CCO)cc1 (stereo not drawn) | i
COc1ccc(N=Cc2c(O)ccc3oc4c(c23)CCCC4)cc1 | 40%*
N#CCc1nc(-c2ccccc2)cs1 | i
O=S(=O)(Nc1ccc(Cl)cc1)c1cccc2cccnc12 | i
O=c1/c(=C/c2cccc([N+](=O)[O-])c2)sc2n1CN(c1cccc(F)c1)CN=2 | i
NC(=O)CSc1nc2c([nH]c3ccccc32)c(=O)n1-c1ccccc1 | i
O=C(Nc1cccc(Cl)c1)c1cccs1 | i
C=CC(C)(O)CC[C@H]1C(=C)CCC2[C@](C)(C(=O)O)CCC[C@@]21C (stereo partly drawn) | i
CCN(CCN1CCCC1)Cc1cccnc1 | i
SMILES | ST2 inh
CN(C)c1ncccc1CNC(=O)Cc1ccc(O)c(F)c1 | i
O=C1C(=Cc2ccc(-c3ccc(F)cc3)o2)C(=O)c2ccccc21 | i
CC(=O)C(C(=O)N(C)C)n1cnc2c(cnn2-c2ccc(Cl)cc2)c1=O (stereo not drawn) | i
O=C(Nc1cccc(C(F)(F)F)c1)N[C@H]1CO[C@H]2[C@@H]1OC[C@H]2OC(=O)Nc1ccc(Oc2ccccc2)cc1 | 31%*
c1ccc2oc(CN3Cc4[nH]cnc4C[C@H]3c3nc(-c4ccc5c(c4)OCO5)no3)cc2c1 | 61%*
CCOC(=O)C1C(=O)C=C(c2cccs2)CC1c1cccc(OC)c1OC (stereo not drawn) | i
Cc1ccc(C2=NN(C(=O)CCC(=O)O)C(c3ccc(Cl)cc3)C2)cc1 (stereo not drawn) | i
O=c1oc2ccccc2cc1C1=Nn2c(nnc2-c2cccc(F)c2)SC1 | i
O=C(/C=C/c1ccc(-c2ccc([N+](=O)[O-])cc2Cl)o1)c1ccco1 | i
O=[N+]([O-])c1ccc2nc(-c3ccco3)c(-c3ccco3)nc2c1 | 36%*
O=C(Nc1ccc(O)cc1)C1CC=CCC1 (stereo not drawn) | 34%*
COC(=O)C1C(=O)C2=C(CC1C)NC(C)=C(C(=O)OC(C)C)C2c1ccc(O)cc1 (stereo not drawn) | i
O=C1NCCN2CCN(C(=O)C3CCN(c4ncccn4)CC3)CC12 (stereo not drawn) | i
Cc1ccc(C)c(N2CCN(Cc3cc4c(cc3[N+](=O)[O-])OCO4)CC2)c1 | 32%*
Cc1cc(N2CCOCC2)nc2ccc(NC(=O)CCC(=O)NCCC3=CCCCC3)cc12 | i
Cc1ccc(-c2nc3ccccn3c2Nc2ccc3c(c2)OCCO3)o1 | 35%*
COc1ccc(C=NS(=O)(=O)c2ccccc2)c(OC)c1 | i
COc1cccc(-c2cc(N3CCN(S(=O)(=O)c4ccccc4)CC3)ncn2)c1 | i
O=c1[nH]c2c(s1)C(c1ccc(Cl)cc1)C1C3CCC(C3)C1S2 (stereo not drawn) | i
Cc1ncc(-c2c(-c3ccccc3)ncn2CCN2CCCCC2CO)[nH]1 (stereo not drawn) | i
O=C1OC(c2cccc(I)c2)=N/C1=C\c1ccc([N+](=O)[O-])cc1 | i
O=C1Nc2ccc(S(=O)(=O)N(Cc3ccccc3)Cc3ccccc3)c3cccc1c23 | i
CCOc1cc(Br)cc(C=O)c1O | i
NC1CCCN(c2nnnn2-c2ccc(-c3ccccc3)cc2)CC1 (stereo not drawn) | i
COc1ncc(-c2cc(NCCN(C)C)nc3[nH]ccc23)c(OC)n1 | i
COc1ccc(NC(=S)N[C@H]2C[C@H]3C(=O)NC[C@@H](CCC(=O)NC4CC4)N3C2)cc1 | i
O=C(Nc1ccc(Cl)cc1)c1cnccn1 | i
CCOc1cc(C=C2C(=O)OC(C)(C(C)(C)C)OC2=O)ccc1OC (stereo not drawn) | i

Assay outcomes as filed in PubChem.
